From PubChem BioAssay (NCATS)
“And” between values parts separate entries of the source, which are not always exact repeats. Equal values may be shown once. Records with an inconclusive call do not appear. The source holds several records for some structures; these can differ, active in one and inactive in another. The source made the active and inactive calls. Unless noted, calls come from the whole dose curve; as a rule, active = well fitted curve in the direction sought with a large enough effect; inconclusive = small, poorly fitted or top-dose-only effect, or another doubt; inactive = no such curve, though single readings can be large; an effect the other way counts as inactive or inconclusive.

Legend:
[1] = Cell Viability - HUV-EC-C (AID 542); conditions: HUV-EC-C endothelial cell viability, qHTS; series mostly up to 92.2 µM;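 note: cells exposed to compound for 40 hours; % is set by controls: 0 for no effect and ±100 for the full control effect; nearly all actives have a fitted effect of over 35% in size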
How it was run: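 Luminescent ATP read-out (CellTiter-Glo, 20 min room temperature) after 40 hr compound treatment of HUV-EC-C cells at 37 °C. Concentration-response data fitted with the standard Hill equation to give AC50; tamoxifen and doxorubicin served as positive controls.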

[2] = Cellular Toxicity (caspase-3) HUV-EC-C (AID 656); conditions: HUV-EC-C cells, caspase-3 activation (apoptosis); series mostly up to 92.2 µM
How it was run: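 Luminescent Caspase-Glo 3/7 readout after 16 h, 37 °C compound exposure of HUV-EC-C endothelial cells, 1000 per well, complete medium. AC50 derived by Hill fitting, with DMSO as baseline and 100 uM tamoxifen as full activation.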

[3] = Cellular Toxicity (caspase-3) N2a (AID 665); conditions: N2a cells, luminescence, normalized: DMSO 0%, 10 µM staurosporine 100%; series mostly up to 92.2 µM;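 note: compound exposure lasted 16 h at 37 °C before readout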
How it was run: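 Luminescent Caspase-Glo 3/7 readout in N2a mouse neuroblastoma cells after 16 h compound exposure at 37 °C. Signal scaled to DMSO (basal) and 10 uM staurosporine (100%). Concentration-response fitted with Hill equation for AC50.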

[4] = target: Cytochrome P450 3A4 (Homo sapiens) (UniProt P08684); assay: qHTS Assay for Inhibitors and Substrates of Cytochrome P450 3A4 (AID 884); conditions: recombinant CYP3A4, Luciferin-PPXE luminescence; series mostly up to 57.1 µM; note: % is set by controls: 0 for no effect and ±100 for the full control effect; nearly all actives have a fitted effect of over 50% in size
How it was run: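 Luminescent readout of luciferin produced by CYP3A4 (20 nM) dealkylation of Luciferin-PPXE, 25 uM (its KM). NADPH-driven reaction ran 60 min at RT after 10 min compound preincubation; data scaled to 57 uM ketoconazole as 100% inhibition.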

[5] = MultiTox-Fluor Cytotoxicity Assay - LYMP1-003 - Dead Cells (AID 961); conditions: LYMP1-003 lymphoblastoid cells, dead-cell protease fluorescence; series mostly up to 92.2 µM; note: nearly all actives have a fitted effect of over 70% in size
How it was run: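 Dead-cell protease release, detected as bis-AAF-R110 fluorescence at 485/520 nm, was measured in LYMP1-003 cells after 16 h compound treatment at 37 C. AC50 values came from Hill-modeled qHTS curves normalized to DMSO (0%) and 15 uM tetraoctylammonium bromide (100%).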

[6] = Cell Viability - LYMP2-003 (AID 965); conditions: LYMP2-003 lymphoblastoid cell viability; series mostly up to 92.2 µM;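 note: cells exposed to compounds for 24 h before reading; 0% = DMSO only and full effect = 92 µM tetraoctylammonium bromide; nearly all actives have a fitted effect of over 50% in size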
How it was run: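 CellTiter-Glo luminescence quantified ATP loss after 24 h compound treatment of LYMP2-003 lymphoblastoid cells at 37 C. Titration series were fitted with the standard Hill equation to give AC50.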

[7] = qHTS assay for small molecule activators of the nuclear factor-kappa B (NF-kB) signaling pathway (AID 651749; active = well fitted activation curve with a large enough effect in the signal ratio; the % refers to the signal ratio; note: % of control where 0% means no effect); conditions: NF-kB-bla ME-180 cells, beta-lactamase FRET ratio, 16 h; stronger effect = higher value
How it was run: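 NF-kB-bla ME-180 cells, 2,000/well; 23 nL compound or DMSO pinned; 16 hr, 37C/5% CO2; beta-lactamase FRET read-out.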

[8] = target: Nuclear receptor ROR-gamma (Homo sapiens) (UniProt P51449); assay: qHTS assay for small molecule antagonists of the retinoid-related orphan receptor gamma (ROR-gamma) signaling pathway (AID 651802); conditions: ROR-gamma antagonist cell reporter assay; series mostly up to 92.2 µM; note: nearly all actives have a fitted effect of over 60% in size; note: potency is the fitted concentration of half-maximal effect
How it was run: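 Luciferase read-out: ONE-Glo luminescence after 30 min at room temperature, following 16hr doxycycline induction at 37C, 5% CO2 of CHO cells with TET-inducible ROR and RORE-LUC reporter; decreased luminescence = reduced reporter activity.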

[9] = qHTS assay for small molecule agonists of the antioxidant response element (ARE) signaling pathway measured by Nrf2-dependant transcriptional activity - cell viability counter screen (AID 720653; active = well fitted curve in the direction sought with a large enough effect in the repeat runs; an effect the other way counts as inactive or inconclusive; note: potency is the fitted concentration of half-maximal effect; for max response: % is set by controls: 0 for no effect and ±100 for the full control effect); conditions: ARE-bla HepG2 viability, CellTiter-Glo ATP luminescence, 16 h; max response: stronger effect = lower value
How it was run: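 ARE-bla HepG2 cells treated with compounds for 16 h at 37C; this counter screen measures viability as intracellular ATP by CellTiter-Glo luminescence after 30 min at room temperature.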

[10] = qHTS assay for small molecule activators of the human pregnane X receptor (PXR) signaling pathway (AID 720659; call rule not given here; note: 0% is about no effect); conditions: DPX-2 HepG2 CYP3A4-luciferase, 24 h; series mostly up to 92.3 µM
[11] = Cell Viability - NIH 3T3 (AID 541); conditions: NIH 3T3 cell viability, qHTS; activity change, negative = cytotoxicity: at 92.2 µM (top of the series);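 note: cells exposed to compound for 40 hours; plate controls were DMSO alone for no effect and tamoxifen positive control for full effect; nearly all actives have a fitted effect of over 25% in size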
How it was run: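 qHTS format; 40 hr compound exposure, 37 °C; CellTiter-Glo luminescence (cellular ATP) read-out after 20 min at RT. Decrease in ATP = cytotoxicity; AC50 from standard Hill fit.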

[12] = Cellular Toxicity (caspase-3) H-4-II-E (AID 663); conditions: H-4-II-E rat hepatoma; Potency: caspase-3 activation; series mostly up to 92.2 µM;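 note: cells exposed to compound for 16 hr before readout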
How it was run: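 H-4-II-E rat hepatoma, 1500 cells/well, 5 hr settle at 37 °C; compound 16 hr, 37 °C, complete medium; Caspase-Glo 3/7, 20 min RT; luminescence. DMSO = 0%, 100 uM tamoxifen = 100%; Hill-equation AC50.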

[13] = target: Estrogen receptor (Homo sapiens) (UniProt P03372); assay: qHTS assay for small molecule antagonists of estrogen receptor alpha signaling (AID 588513; active = well fitted curve in the direction sought with a large enough effect in the signal ratio, with a control signal flat, not every such curve was filed as active; the % refers to the signal ratio; note: % is set by controls: 0 for no effect and ±100 for the full control effect); conditions: ER-alpha-UAS-bla HEK293, beta-lactamase ratio, antagonist mode; series mostly up to 76.9 µM
How it was run: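 Antagonist mode: inhibition of 0.5 nM 17-beta-estradiol-driven beta-lactamase reporter in HEK 293 ER-alpha-UAS-bla cells, 18 h at 37C, CCF4 readout after 2 h at RT. Normalised to estradiol and DMSO; titration fitted to Hill.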

[14] = target: Estrogen receptor (Homo sapiens) (UniProt P03372); assay: qHTS assay for small molecule agonists of estrogen receptor alpha signaling (AID 588514; calls by dose curve;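 note: 0% = vehicle only and 100% = reference agonist; nearly all actives have a fitted effect of over 70% in size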); conditions: ER-alpha-UAS-bla HEK293, beta-lactamase ratio, 18 h; series mostly up to 76.8 µM
How it was run: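 Read-out: CCF4 fluorescence from a beta-lactamase reporter in ER-alpha-UAS-bla HEK 293 cells after 18 hrs of compound exposure at 37 C. Normalized to 20 nM 17-beta-estradiol (100%) and DMSO (0%).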

[15] = target: Glucocorticoid receptor (Homo sapiens) (UniProt P04150); assay: qHTS assay for small molecule antagonists of glucocorticoid receptor signaling (AID 588533; active = well fitted inhibition curve with a large enough effect in the signal ratio, with a control signal flat, not every such curve was filed as active; the % refers to the signal ratio; note: % is set by controls: 0 for no effect and ±100 for the full control effect); conditions: HeLa MMTV-bla, GRE beta-lactamase ratio, antagonist mode, 18 h; series mostly up to 76.8 µM
How it was run: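 Antagonist-mode qHTS: compound titrations added to GRE-bla HeLa cells, then dexamethasone 2 nM final; 18 h, 37 C. CCF4 FRET fluorescence normalized to dexamethasone and DMSO; IC50 from Hill fit.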

[16] = qHTS assay for small molecule agonists of the antioxidant response element (ARE) signaling pathway (AID 651741; active = well fitted activation curve with a large enough effect in the signal ratio; the % refers to the signal ratio; note: potency is the fitted concentration of half-maximal effect; for activation: % of control where 0% means no effect); conditions: HepG2 ARE-bla reporter, beta-lactamase FRET ratio, 16 h; series mostly up to 96 µM
How it was run: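 HepG2 ARE-bla reporter cells, 2,000/well; 5 h settle at 37 C/5% CO2; compound pin transfer (23 nL, DMSO); 16 h at 37 C; LiveBLAzer B/G FRET substrate, 2 h RT; fluorescence intensity read.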

[17] = Cellular Toxicity (caspase-3) NIH 3T3 (AID 666); conditions: NIH 3T3 caspase-3 activation, apoptosis/toxicity, 0% DMSO, 100% is 100 µM tamoxifen; series mostly up to 92.2 µM;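 note: 0% = DMSO basal and 100% = 100 µM tamoxifen stimulation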
How it was run: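 NIH 3T3, 1000 cells/well, 5 hr settle then 16 hr compound at 37°C; Caspase-Glo 3/7, 20 min RT, luminescence. DMSO = basal, 100 uM tamoxifen = 100%. Hill-equation AC50, qHTS.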

[18] = target: Vitamin D3 receptor (Homo sapiens) (UniProt P11473); assay: qHTS assay for small molecule antagonists of vitamin D receptor signaling (AID 588541; calls by dose curve;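 note: receptor activated by calcitriol during compound treatment; % is set by controls: 0 for no effect and ±100 for the full control effect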); conditions: HEK293T VDR-UAS-bla, beta-lactamase ratio, antagonist mode; series mostly up to 76.7 µM
How it was run: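 VDR-UAS-bla HEK293T cells in 2% charcoal-stripped FBS were stimulated with 1-alpha,25-dihydroxyvitamin D3 (3 nM final) plus compound for 16 h at 37 C. The beta-lactamase CCF4 readout was normalized to 50 nM agonist and DMSO, and Hill fits gave IC50.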

[19] = qHTS assay for cell viability of HEK293 cells (AID 743288); conditions: ATP luminescence (CellTiter-Glo), 18 h; max response: stronger effect = lower value; note: % is set by controls: 0 for no effect and ±100 for the full control effect; nearly all actives have a fitted effect of over 50% in size
How it was run: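 Readout is luciferase-coupled ATP content (CellTiter-Glo luminescence, 30 min room temperature) as a measure of metabolically competent cells. Parental HEK293 cells were plated 5 h or more before compound addition, then treated 18 h at 37 C.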

[20] = MultiTox-Fluor Cytotoxicity Assay - LYMP1-003 - Live Cells (AID 962); conditions: LYMP1-003 lymphoblastoid cells, MultiTox-Fluor live-cell protease fluorescence; series mostly up to 92.2 µM;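 note: cells exposed to compound for 16 hours at 37 °C; 0% = DMSO only and full loss = 92 µM tetraoctylammonium bromide; cytotoxic hits lower the live-cell protease signal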
How it was run: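 Readout: live-cell fluorescence (Ex/Em=405/510) from GF-AFC cleavage after 60 min MultiTox-Fluor reagent at room temperature. Lymphoblastoid LYMP1-003 cells, 16 hr compound treatment, 37 C. Concentration-response fitted to standard Hill equation for AC50.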

Sequence of Glucocorticoid receptor (Homo sapiens) (P04150 whole entry, looked up): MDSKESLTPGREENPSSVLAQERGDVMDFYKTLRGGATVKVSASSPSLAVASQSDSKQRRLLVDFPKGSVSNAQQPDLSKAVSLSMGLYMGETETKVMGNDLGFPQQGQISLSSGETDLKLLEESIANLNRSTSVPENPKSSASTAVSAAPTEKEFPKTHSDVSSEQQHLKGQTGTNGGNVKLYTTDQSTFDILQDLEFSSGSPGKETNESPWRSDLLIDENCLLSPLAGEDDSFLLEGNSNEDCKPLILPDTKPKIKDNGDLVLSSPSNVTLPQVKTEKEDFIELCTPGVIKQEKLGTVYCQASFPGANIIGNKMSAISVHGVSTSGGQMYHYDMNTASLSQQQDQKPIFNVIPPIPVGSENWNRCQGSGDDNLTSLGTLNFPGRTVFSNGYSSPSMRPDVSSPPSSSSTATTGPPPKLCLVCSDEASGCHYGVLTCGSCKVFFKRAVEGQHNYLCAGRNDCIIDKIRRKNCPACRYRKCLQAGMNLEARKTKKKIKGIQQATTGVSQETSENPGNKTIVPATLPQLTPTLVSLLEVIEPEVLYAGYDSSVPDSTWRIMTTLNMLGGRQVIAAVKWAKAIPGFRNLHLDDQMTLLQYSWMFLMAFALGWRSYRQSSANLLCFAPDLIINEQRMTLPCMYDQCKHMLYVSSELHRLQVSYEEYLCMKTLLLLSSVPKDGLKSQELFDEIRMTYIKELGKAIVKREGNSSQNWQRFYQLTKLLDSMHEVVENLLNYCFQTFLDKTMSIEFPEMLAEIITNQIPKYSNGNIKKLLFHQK
Sequence of Cytochrome P450 3A4 (Homo sapiens) (P08684 whole entry, looked up): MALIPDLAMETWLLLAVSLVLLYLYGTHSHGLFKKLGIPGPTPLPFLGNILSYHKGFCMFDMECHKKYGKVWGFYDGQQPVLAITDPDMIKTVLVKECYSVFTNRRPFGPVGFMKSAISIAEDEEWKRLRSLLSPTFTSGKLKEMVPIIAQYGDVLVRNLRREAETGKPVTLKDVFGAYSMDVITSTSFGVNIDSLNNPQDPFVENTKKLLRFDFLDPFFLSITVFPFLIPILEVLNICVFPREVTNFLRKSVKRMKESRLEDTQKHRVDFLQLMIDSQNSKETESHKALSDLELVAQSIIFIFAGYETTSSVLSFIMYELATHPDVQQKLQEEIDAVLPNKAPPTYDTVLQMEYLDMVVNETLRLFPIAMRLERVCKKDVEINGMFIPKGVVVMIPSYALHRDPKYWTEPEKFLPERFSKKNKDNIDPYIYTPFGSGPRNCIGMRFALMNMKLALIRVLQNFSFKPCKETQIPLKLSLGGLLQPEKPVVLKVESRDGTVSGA
Sequence of Estrogen receptor (Homo sapiens) (P03372 whole entry, looked up): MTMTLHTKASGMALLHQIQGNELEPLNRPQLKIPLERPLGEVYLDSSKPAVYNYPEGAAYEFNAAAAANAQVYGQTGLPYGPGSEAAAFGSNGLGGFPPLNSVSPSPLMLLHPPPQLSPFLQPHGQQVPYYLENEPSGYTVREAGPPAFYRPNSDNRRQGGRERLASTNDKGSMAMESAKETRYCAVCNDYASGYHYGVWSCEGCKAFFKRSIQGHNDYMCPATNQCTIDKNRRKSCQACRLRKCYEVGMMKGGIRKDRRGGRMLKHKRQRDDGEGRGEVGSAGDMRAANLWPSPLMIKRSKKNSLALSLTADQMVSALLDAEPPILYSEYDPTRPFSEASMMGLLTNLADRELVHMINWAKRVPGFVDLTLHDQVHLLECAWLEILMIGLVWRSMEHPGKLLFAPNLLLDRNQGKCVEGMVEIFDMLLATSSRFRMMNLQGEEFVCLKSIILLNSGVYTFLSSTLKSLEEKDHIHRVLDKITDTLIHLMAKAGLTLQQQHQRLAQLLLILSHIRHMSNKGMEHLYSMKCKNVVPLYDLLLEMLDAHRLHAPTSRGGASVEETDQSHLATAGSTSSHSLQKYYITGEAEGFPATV
Sequence of Vitamin D3 receptor (Homo sapiens) (P11473 whole entry, looked up): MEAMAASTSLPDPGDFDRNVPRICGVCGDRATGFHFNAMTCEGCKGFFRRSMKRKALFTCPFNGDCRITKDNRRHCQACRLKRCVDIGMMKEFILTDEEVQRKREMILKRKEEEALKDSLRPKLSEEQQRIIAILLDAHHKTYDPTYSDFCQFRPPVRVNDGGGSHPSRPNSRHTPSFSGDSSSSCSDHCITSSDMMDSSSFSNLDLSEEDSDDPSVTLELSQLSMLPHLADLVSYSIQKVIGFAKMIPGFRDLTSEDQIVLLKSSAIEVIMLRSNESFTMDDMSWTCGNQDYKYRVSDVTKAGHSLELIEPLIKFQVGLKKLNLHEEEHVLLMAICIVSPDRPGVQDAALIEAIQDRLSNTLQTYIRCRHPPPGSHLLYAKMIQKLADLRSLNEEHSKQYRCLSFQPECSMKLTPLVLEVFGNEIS
Sequence of Nuclear receptor ROR-gamma (Homo sapiens) (P51449 whole entry, looked up): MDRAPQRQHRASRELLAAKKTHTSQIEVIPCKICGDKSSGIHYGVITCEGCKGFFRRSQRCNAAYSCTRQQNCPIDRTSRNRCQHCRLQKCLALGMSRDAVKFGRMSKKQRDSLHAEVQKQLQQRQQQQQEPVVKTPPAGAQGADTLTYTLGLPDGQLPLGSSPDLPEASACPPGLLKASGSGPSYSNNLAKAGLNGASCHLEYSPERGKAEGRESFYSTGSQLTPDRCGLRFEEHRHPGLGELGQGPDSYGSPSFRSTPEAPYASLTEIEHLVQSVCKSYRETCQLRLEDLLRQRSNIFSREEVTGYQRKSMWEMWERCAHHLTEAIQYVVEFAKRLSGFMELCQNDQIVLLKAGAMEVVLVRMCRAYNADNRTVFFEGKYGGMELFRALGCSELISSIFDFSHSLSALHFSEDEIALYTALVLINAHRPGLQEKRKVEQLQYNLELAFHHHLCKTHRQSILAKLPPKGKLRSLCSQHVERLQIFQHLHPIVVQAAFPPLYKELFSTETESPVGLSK

C[C@@H]1CC2(OC(O)[C@]3(C)O[C@H]23)O[C@H]2C[C@@]3(C)[C@@H]4CC[C@H]5C(C)(C)C(O[C@@H]6OC[C@@H](O)[C@H](O)[C@H]6O)CC[C@@]56C[C@@]46CC[C@]3(C)[C@@H]12 (some centres undefined)
active: Potency [8] 33.5 µM | Potency [9] 70.8 µM
inactive: Potency [1] | Potency [2] | outcome [3] | Potency [4] | Potency [5] | Potency [6] | activation [7] -2.65% | outcome [10]

C1CCCNCC1
inactive: activity change, negative = cytotoxicity [11] -12.5% | Potency [1] | Potency [2] | Potency [12] | outcome [3] | Potency [4] | Potency [6] | outcome [13] | Potency [14] | Potency [15] | Potency [16] | Potency [8] | max response [9] -5.98% | outcome [10]

Cc1ccc(S(N)(=O)=O)cc1
inactive and 68.6 µM (active): Potency [16]
inactive: Potency [1] | Potency [12] | outcome [17] | Potency [4] | Potency [5] | Potency [6] | Potency [15] | Potency [18] | activation [7] 1.55% and -0.345% | max response [9] 3.25% and -8.35% | outcome [10]

CC(=O)c1ccc(Cl)c(Cl)c1Cl
inactive: activity change, negative = cytotoxicity [11] -14.4% | Potency [1] | Potency [2] | Potency [12] | outcome [17] | Potency [4] | Potency [5] | outcome [13] | Potency [14] | Potency [15] | Potency [18] | activation [7] -0.287% | max response [9] 4.27% | max response [19] 4.03% | outcome [10]

CC(C)OCC1CO1 (centres undefined)
inactive: activity change, negative = cytotoxicity [11] -16.9% | Potency [12] | outcome [3] | outcome [17] | Potency [4] | Potency [5] | Potency [20] | Potency [6] | outcome [13] | Potency [14] | Potency [18] | Potency [16] | activation [7] 0.599% | max response [9] 0.394% | outcome [10]

Nc1cc(C(=O)O)c(O)c(S(=O)(=O)O)c1
inactive: activity change, negative = cytotoxicity [11] -24.6% | Potency [1] | Potency [2] | outcome [3] | outcome [17] | Potency [4] | Potency [5] | Potency [6] | Potency [15] | Potency [18] | Potency [16] | max response [19] -1.32% | outcome [10]

CC(=O)OC1CC(C)OC(C)O1 (centres undefined)
active: Potency [16] 61.1 µM
inactive: Potency [2] | Potency [12] | Potency [4] | Potency [5] | Potency [20] | Potency [6] | Potency [15] | activation [7] -0.185% and -2.01% | Potency [8] | max response [9] 6.75% and -0.741% | max response [19] -1.36% and -5.57% | outcome [10]

OC1CCCCC1
inactive: activity change, negative = cytotoxicity [11] -12.6% | Potency [12] | outcome [3] | outcome [17] | Potency [4] | Potency [5] | Potency [6] | outcome [13] | Potency [14] | Potency [18] | Potency [16] | Potency [8] | max response [19] 10.8% | outcome [10]

Cc1ccc(N)cc1[N+](=O)[O-]
inactive: Potency [2] | outcome [17] | Potency [6] | Potency [15] | Potency [18] | activation [7] 0.0603% | Potency [8] | outcome [10]
